Shown are actives, neighbours in structure and some others; about 12% of the full set was active somewhere.
Sm TGR block: blocks Schistosoma mansoni thioredoxin glutathione reductase | purified TGR, DTNB reduction, TNB absorbance 405 nm | Potency, µM (titrated, usually from 114 µM), hits mostly inhibitors | 3% of 360,000 active; note: nearly all actives have a fitted effect of over 60% in size
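First, TGR (20 nM dispensed) and NADPH were mixed with compound. Second, a 15 min room-temperature incubation followed. Third, further NADPH and then DTNB were added to start the reaction. Finally, TNB absorbance was monitored kinetically.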
SARS PLP yeast: inhibitors of SARS-CoV papain-like protease in yeast; 0.19% of 330,000 active; S. cerevisiae expressing SARS-CoV PLpro, growth rescue; Potency, µM (titrated, usually from 32.9 µM), most hits filed as activators; AID 485353; calls by dose curve; note: nearly all actives have a fitted effect of over 55% in size
Pf growth 96h: P. falciparum growth inhibition at 96 hours; P. falciparum luciferase reporter growth, 96 h; Potency, µM (highest dose often 28.7 µM), usual class: inhibitors; 6.9% of 320,000 active; AID 504834
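96 h incubation, 37 C, 5% CO2, of luciferase-reporter P. falciparum-infected RBCs (2% hematocrit, 0.05% parasitemia final) with test compounds; endpoint luminescence.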
Pf growth 48h: inhibits P. falciparum growth in the first generation, 48 h. P. falciparum luciferase growth in erythrocytes, 48 h. Potency, µM (top dose mostly 28.7 µM), usual class: inhibitors. 5.9% of 310,000 active. AID 504832
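In quantitative HTS format, infected erythrocytes bearing luciferase-reporter parasites were treated for a single generation at 37 C. Luminescence after adding detection reagent served as the growth measure.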
A number is an active result; n = inactive; u = inconclusive; x = no result given; ! = not active in a repeat. Unless noted, calls come from the whole dose curve; as a rule, active = well fitted curve in the direction sought with a large enough effect; inconclusive = small, poorly fitted or top-dose-only effect, or another doubt; inactive = no such curve, though single readings can be large; an effect the other way counts as inactive or inconclusive.

SMILES | Sm TGR block | SARS PLP yeast | Pf growth 96h | Pf growth 48h
CCc1ccc(NC(=O)c2cc(S(=O)(=O)N3CCCC3)ccc2F)cc1 | n | x | x | x
COc1cc(C(=O)N2CCN(C/C=C/c3ccccc3)CC2)cc(OC)c1OC | n | n | u | u
Cc1ccc(CNC(=O)Nc2ccccc2)n1C | 28.2µM | n | n | n
Cc1c(N(C)C(=O)C2CCCN2S(=O)(=O)c2ccccc2)c(=O)n(-c2ccccc2)n1C (stereo unspecified) | n | n | 2.33µM | n
COc1ccc2nc(NC(=O)C3CCN(C(=O)c4ccc(F)cc4)CC3)sc2c1 | n | u | 9.3µM | u
NC(=O)c1cccc2c1C(=O)N(C1CCCCC1)C2 | n | n | 9.3µM | n
Cc1cc2c3c(c1)C1(C(=O)N3C(C)(C)CC2C)C(C#N)=C(N)Oc2cc(O)ccc21 (stereo unspecified) | n | n | x | 11.7µM
CCCCCCCCCCOC(=O)Cn1c(COc2ccc(OC)cc2)[n+](C)c2ccccc21 | n | n | 4.7µM! | 4.1µM
Cc1ccc(C)c(CN2C(=O)c3ccccc3Sc3ccc(C(=O)NCc4ccco4)cc32)c1 | n | x | x | x
CCOC(=O)c1cnc2c(OC)cccc2c1N1CCN(c2ccccc2OC)CC1 | n | n | n | 7.4µM
Cc1cc(Nc2nnnn2-c2ccccc2)n(-c2ccc(Cl)cc2)n1 | n | n | x | 4.7µM
COc1ccc(NC(=O)CCNC(=O)c2ccccc2Cl)cc1OC | n | n | u | n
CC(CC(=O)Nc1nccs1)c1ccccc1 (stereo unspecified) | n | n | u | u
O=C(NNC(=O)C1CC(=O)N(Cc2ccccc2)C1)c1ccc(Br)cc1 (stereo unspecified) | n | n | 2.3µM | n
COCc1cc(=O)n2[nH]c(-c3ccco3)cc2n1 | n | n | n | n
COc1ccc(N2C(=O)CC(Nc3cccc(C(C)=O)c3)C2=O)cc1OC (stereo unspecified) | 56µM | n | n | x
OC(COCc1cccs1)CN1CCCCCC1 (stereo unspecified) | n | n | n | 13.1µM
CCOc1ccccc1NC(=O)c1cc(-c2ccncc2)nc2c(Cl)cccc12 | n | n | n | 5.22µM
CCNC(=O)NCCNC(=O)c1cc(OCC(F)(F)F)ccc1OCC(F)(F)F | n | n | n | 2.9µM
COc1ccc(C2NC(=O)NC(O)(C(F)(F)F)C2C(=O)c2ccccc2)cc1OC (stereo unspecified) | 35µM | n | n | x
Cc1ccccc1CN(C)C(=O)CNC(=O)c1ccc2ccccc2c1 | n | n | n | n
Cc1cccc(C)c1NC(=O)CSc1nnc(-c2ccoc2C)n1C | u | n | 9.3µM | n
COc1ccc(N(CC(=O)NCc2cccnc2)S(=O)(=O)c2ccc(C)c([N+](=O)[O-])c2)cc1 | x | n | u | n
CCCN1C(=O)c2cccc3c(N4CCCCC4)ccc(c23)C1=O | n | n | 13.1µM | n
NC(=O)c1ccc(NC(=O)COC(=O)CC23CC4CC(CC(Br)(C4)C2)C3)cc1 | x | n | x | x
SMILES | Sm TGR block | SARS PLP yeast | Pf growth 96h | Pf growth 48h
COc1cccc(CNC(=O)CCCN2C(=O)CCn3nc(-c4cccn4C)cc32)c1 | n | x | x | x
COCCn1c(-c2ccccc2)cnc1SCC(=O)Nc1cccc2ccccc12 | n | n | 13µM | n
CCc1cccc(NC(=O)CSc2ncccc2C(=O)Oc2ccccc2Cl)c1 | n | x | x | x
COc1ccc2c(c1)CCc1c(C(=O)Nc3c(C)nn(Cc4ccc(Cl)cc4)c3C)noc1-2 | n | x | x | x
CSc1ncccc1C(=O)OCC(=O)Nc1ccc2c(c1)OCO2 | n | n | n | n
Cc1ccc(C)c(Cn2nnc(C(=O)NCc3ccc(Cl)cc3Cl)c2N)c1 | n | x | x | x
CC12COC3(C(=O)Nc4ccccc4)CC1CCC32C (stereo unspecified) | n | n | n | n
CN(C)S(=O)(=O)c1cccc(NC(=O)c2cncc(Br)c2)c1 | n | n | n | n
Cc1ccc(C(C)C)c(OCc2nc(-c3nonc3N)no2)c1 | n | n | 4.7µM | x
CCOC(=O)C1(Cc2cccc(OC)c2)CCCN(C(=O)c2ccc(OC)o2)C1 (stereo unspecified) | 50.1µM | n | n | u
CCC(NC(=O)c1cc(COc2cncc(Cl)c2)on1)c1ccc(C)cc1 (stereo unspecified) | n | n | 5.2µM | n
CCOC(=O)Nc1ccc2nc(Sc3ccc(Cl)cc3)sc2c1 | n | n | 15µM | 9.3µM
CS(=O)(=O)N1CCC(C(=O)NCc2ccc3c(c2)OCO3)CC1 | n | n | n | n
CCCCCCCCCCCC[N+](C)(C)CCOc1ccccc1 | x | x | 2.4µM | 4.3µM
O=C(Nc1cccc(F)c1)C1CCN(c2nc3ccccc3nc2C(F)(F)F)CC1 | n | x | x | x
CCOC(=O)[C@H]1[C@H]2COc3ccc(Cl)cc3[C@@H]2N2C(=O)CN(CC3CCCO3)C(=O)[C@@]12C (stereo partly specified) | n | n | u | n
Clc1ccc(OCc2nc(-c3ccncc3)no2)c(Cl)c1 | n | n | 10µM | n
Oc1ccccc1CNCCCNCc1ccccc1O | n | n | n | 8.3µM
O=C1c2ccccc2C(O)(c2ccccc2)N1c1ccncc1 (stereo unspecified) | n | n | u | 12µM
O=C(CSc1nccn1Cc1ccc(F)cc1)Nc1ccc2c(c1)OCO2 | n | x | x | x
O=C1CC(N2CCOCC2)C(=O)N1c1ccccc1Cl (stereo unspecified) | 50µM | n | n | n
COc1ccc(OC)c(NC(=O)c2cc(-c3cc(Cl)ccc3O)n[nH]2)c1 | n | n | 8.3µM | 1.7µM
COc1ccc(C2(C(=O)NCCc3ccccc3)CCCC2)cc1OC | n | n | n | u
CCOC(=O)c1cnc2cc(-c3ccc(Br)cc3)nn2c1C | n | n | 13.1µM | n
Cc1ccc(C)c(C(=O)COc2ccc(C)nc2[N+](=O)[O-])c1 | 11µM | n | u | x
CC(=O)Nc1ccc(NC(=O)Cc2ccc(S(=O)(=O)N3CCCCC3)s2)cc1 | n | u | u | n
Cc1noc(C)c1NC(=O)N(C)C[C@@H]1Oc2ccc(NC(=O)Cc3cn(C)c4ccccc34)cc2CC(=O)N([C@H](C)CO)C[C@@H]1C | x | n | x | x
COc1ccc(CN2CC(=O)N(c3cc(Cl)ccc3OC)C2=S)cc1OC | n | n | n | 9.28µM

Assay outcomes: PubChem, National Center for Advancing Translational Sciences (NCATS)
